From PubChem BioAssay
Rab9 prom act – activates the Rab9 promoter. Huh7 Rab9 promoter-luciferase reporter, luminescence, 24 h. Potency, µM (highest dose often 9.22 µM), inactives show at the top dose activation, negative = inhibition, most hits filed as activators. 320,000 tested, 2.8% active. AID 485297; further: % of control where 0% means no effect; nearly all actives have a fitted effect of over 60% in size
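Cell-based reporter: Huh7 stable for Rab9 promoter-driven luciferase, plated in reduced-serum medium with 10% FBS at 1500 cells/well, compound-treated 24 h at 37 °C, luminescence read after 10 min reagent.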
ELG1 genotoxic – inducers of genotoxicity in HEK293T ELG1-luciferase cells. 330,000 tested, 1.3% active. Potency, µM (series often up to 46 µM), for the others: top-dose activity change, positive = activation, hits mostly activators. HEK293T ELG1-luciferase reporter, luminescence, 16 h; further: % of control where 0% means no effect; nearly all actives have a fitted effect of over 60% in size
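16 hr compound incubation (37 °C, 5% CO2) of HEK293T cells carrying luciferase-tagged ELG1; luciferase then measured by ONE-Glo luminescence after 30 min at RT.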
NPC1 prom act – activators of NPC1 promoter. Huh7 NPC1 promoter luciferase reporter, 24 h. Potency, µM (highest dose often 9.22 µM), for the others: at the highest dose activation, actives largely listed as activators. 320,000 tested, 2.4% active. AID 485313; further: % of control where 0% means no effect; nearly all actives have a fitted effect of over 60% in size
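Stably transfected Huh7 (NPC1 promoter→luciferase), 1500 cells/well in Opti-MEM + 10% FBS, 2 h settle, then compound 24 h at 37 °C. Luminescence after 10 min with Amplite reagent.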
FLuc modulator – inhibits or activates purified firefly luciferase, miR-21 counter-screen. purified FLuc, Km substrates, luminescence inhibition. Potency, µM (highest dose often 57.5 µM), for the others: at the highest dose activity change, negative = inhibition, hits mostly inhibitors. 360,000 tested, 6.9% active;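 further: plate controls were vehicle for no effect and reference inhibitor for full effect; nearly all actives have a fitted effect of over 55% in size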
Target sequence (P08659 whole entry, looked up): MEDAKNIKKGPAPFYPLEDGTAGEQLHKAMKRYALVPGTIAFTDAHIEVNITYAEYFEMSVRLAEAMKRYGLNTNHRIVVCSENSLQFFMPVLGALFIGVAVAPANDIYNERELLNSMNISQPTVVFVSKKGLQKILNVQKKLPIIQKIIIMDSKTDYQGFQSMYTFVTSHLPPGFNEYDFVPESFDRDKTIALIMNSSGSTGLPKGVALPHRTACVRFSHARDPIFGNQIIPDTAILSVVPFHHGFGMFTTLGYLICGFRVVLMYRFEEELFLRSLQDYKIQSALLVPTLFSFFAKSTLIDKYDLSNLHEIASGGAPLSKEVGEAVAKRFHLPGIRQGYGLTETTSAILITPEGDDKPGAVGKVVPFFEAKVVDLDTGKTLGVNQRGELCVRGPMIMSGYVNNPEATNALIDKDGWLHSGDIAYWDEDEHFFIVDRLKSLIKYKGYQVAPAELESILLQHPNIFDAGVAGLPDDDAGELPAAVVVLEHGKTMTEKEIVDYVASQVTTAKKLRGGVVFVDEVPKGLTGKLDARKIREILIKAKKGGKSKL
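Biochemical qHTS of compounds, final roughly 60 µM downward over six points, against 10 nM purified firefly luciferase using Km concentrations of substrates (10 uM D-luciferin, 10 uM ATP) in Tris acetate pH 7.5 buffer; luminescence output.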
ELG1 repair inh – ELG1-dependent DNA repair inhibition | HEK293T ELG1-luciferase reporter, luminescence, 16 h; DNA damage induced by 5-fluorouridine | Potency, µM (doses to about 46.1 µM), without a hit: at the top dose activity change, negative = inhibition, most hits filed as inhibitors | 330,000 tested, 2.3% active | AID 504467; further: on the % scale 0 is the no-effect control and ±100 the full control effect; nearly all actives have a fitted effect of over 55% in size
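Cells (2,000 per well) received 5-fluorouridine plus test compound or DMSO and were incubated 16 hr at 37 °C, 5% CO2. Luciferase activity was read by luminescence 30 min after ONE-Glo addition; signal suppression marked inhibition of damage-induced ELG1 function.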
SMN2 splice enh – increases expression of the SMN2 splice variant; HEK293 SMN2-luciferase splicing reporter, luminescence, 30-36 h; Potency, µM (titrated, usually from 46.1 µM), for the others: top-dose activity change, positive = activation, usual class: activators; 210,000 tested, 2.8% active; AID 1458; further: % of control where 0% means no effect; nearly all actives have a fitted effect of over 55% in size
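HEK293 cells carry an SMN2 minigene-luciferase reporter in which exon 7 inclusion puts luciferase in frame. Cells were seeded at 2000 cells/well, attached for 10-12 hours, then exposed to compounds for 30-36 hours at 37C before ONE-Glo luminescence.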
An asterisk follows results filed as active. An excerpt weighted towards active compounds, which were near 9.2% of everything screened. The call rests on the fitted dose curve; in most records, active means well fitted curve in the direction sought with a large enough effect; inconclusive means small, poorly fitted or top-dose-only effect, or another doubt; inactive means no such curve, though single readings can be large; an effect the other way counts as inactive or inconclusive. Potency means the concentration at half of the fitted maximal effect.

For O=S1(=O)NC2c3ccccc3CC2O1 (stereo not given) the results were Rab9 prom act -0.1%, ELG1 genotoxic -3.8%, NPC1 prom act 0.5%, FLuc modulator -9.3% and ELG1 repair inh 3.1%.
`CCc1ccc(CNC(=O)COc2cc(=O)n(CC)c3ccccc23)cc1` gave FLuc modulator -8.3% and SMN2 splice enh inconclusive.
Screening COc1cc(NC(=O)Cn2c(SCc3ccc(F)cc3)nc3cccnc32)cc(OC)c1 returned FLuc modulator 2.2%.
O=c1c(/C=C(\O)c2ccc(F)cc2)nc2ccccc2n1-c1ccccc1 was read as Rab9 prom act inconclusive, ELG1 genotoxic inconclusive, NPC1 prom act 19.1%, FLuc modulator inconclusive, ELG1 repair inh 17.7% and SMN2 splice enh 1.5%.
COc1ccc(S(=O)(=O)N2CCOCC2)cc1NC(=O)C1COc2ccccc2O1 (stereo not given) was read as Rab9 prom act -0.4%, ELG1 genotoxic -7.7%, NPC1 prom act -4.0%, FLuc modulator 1.3% and ELG1 repair inh 10.3µM*.
`COc1ccc(N2CCN(C(=O)c3cc(-c4cc(OC)ccc4OC)nc4ccccc34)CC2)cc1` gave Rab9 prom act -1.8%, ELG1 genotoxic -15.1%, NPC1 prom act -3.8%, FLuc modulator 0.9% and ELG1 repair inh 7.3µM*.
Screening COc1ccc(NC(=O)Cc2coc3ccc4ccccc4c23)cc1S(=O)(=O)N1CCOCC1 returned Rab9 prom act -5.4%, ELG1 genotoxic 0.4%, NPC1 prom act -4.3%, FLuc modulator 13.5µM*, ELG1 repair inh inconclusive and SMN2 splice enh -17.3%.
For CC(C)OC(=O)CC(=O)CSc1nc2c(cc1C#N)CCCCC2 the results were Rab9 prom act inconclusive, ELG1 genotoxic 14.6µM*, NPC1 prom act 14.2%, FLuc modulator 7.57µM*, ELG1 repair inh inconclusive and SMN2 splice enh inconclusive.
Screening Cc1nn(-c2ccccc2)c(Cl)c1/C=N/NC(=O)c1ccc(CNc2ccccc2)o1 returned Rab9 prom act 4.6%, ELG1 genotoxic 1.4%, NPC1 prom act 15.4%, FLuc modulator 2.13µM*, ELG1 repair inh inconclusive and SMN2 splice enh inconclusive.
COc1cc(Cl)c(NC(=O)CCc2nc3cccnc3n2-c2ccccc2)c(OC)c1 was read as FLuc modulator -1.5% and SMN2 splice enh 5.7%.
For CC(C)CN(C(=O)C(C)N1C(=O)c2ccccc2C1=O)c1c(N)n(Cc2ccccc2)c(=O)[nH]c1=O (stereo not given) the results were Rab9 prom act 0.8%, ELG1 genotoxic 3.2%, NPC1 prom act -7.1%, FLuc modulator -1.4% and ELG1 repair inh 0.9%.
`Nc1ccc2oc(CCc3ccccc3)nc2c1` gave Rab9 prom act 0.708µM*, ELG1 genotoxic inconclusive, NPC1 prom act 2.51µM*, FLuc modulator 9.53µM*, ELG1 repair inh inconclusive and SMN2 splice enh 17.8µM*.
`Cc1ccc(NC(=O)CCOc2ccccc2)cc1` gave Rab9 prom act 3.55µM*, ELG1 genotoxic inconclusive, NPC1 prom act inconclusive, FLuc modulator 13.5µM* and ELG1 repair inh inconclusive.
For Cc1cccc(Nc2nnc(SCC(=O)c3c(N)n(C4CC4)c(=O)[nH]c3=O)s2)c1 the results were Rab9 prom act -4.6%, ELG1 genotoxic 0.7%, NPC1 prom act 1.3%, FLuc modulator inconclusive and ELG1 repair inh -15.5%.
For CCCC(=O)c1ccc(N2CCCC2)c(F)c1 the results were Rab9 prom act inconclusive, ELG1 genotoxic inconclusive, NPC1 prom act 28.2%, FLuc modulator 15.1µM*, ELG1 repair inh inconclusive and SMN2 splice enh 20.0%.
Screening C[C@@H]1OC(OC2CC[C@@]3(C)C(CC[C@@]4(C)C3CC=C3C5CC(C)(C)CC[C@]5(C(=O)OC5OCC(O)[C@@H](O)[C@@H]5OC5O[C@@H](C)[C@H](O[C@H]6OC(CO)C(O)C(O)C6O)C(O)C5O)C(O)C[C@@]34C)C2(C)C)C(O)C(O)[C@H]1OC1OCC(O)C(O)[C@H]1O (stereo not given in full) returned SMN2 splice enh -53.1%.
`CCOC(=O)c1ccc(Nc2cnc3ccccc3n2)cc1` gave Rab9 prom act 1.78µM*, ELG1 genotoxic 9.2µM*, NPC1 prom act 2.24µM*, FLuc modulator 2.39µM*, ELG1 repair inh inconclusive and SMN2 splice enh 12.6µM*.
`O=C(NCCN1CCOCC1)c1cc(-c2ccc(Br)cc2)on1` gave Rab9 prom act -5.9%, ELG1 genotoxic 0.9%, NPC1 prom act 0.4%, FLuc modulator -15.2%, ELG1 repair inh 0.5% and SMN2 splice enh -14.3%.
